Measurements from PMC7862700, “An all-to-all approach to the identification of sequence-specific readers for epigenetic DNA modifications on cytosine”.

How the values were obtained:
Test in all cases: DAPPL (digital affinity profiling via proximity ligation, sequencing); 10 mM Tris-HCl pH 7.5, 50 mM NaCl, 1 mM DTT, 4% glycerol, room temperature, 30 min; GST-TFs on glutathione beads, 16-mer random dsDNA library, 0.1% formaldehyde crosslink after washing; high values mean tight binding
FEV = target: T1, FEV (Homo sapiens, UniProt Q99581 1-238); conditions: protein: recombinant; tags: N-terminal GST; dsDNA, one strand shown
T1 sequence: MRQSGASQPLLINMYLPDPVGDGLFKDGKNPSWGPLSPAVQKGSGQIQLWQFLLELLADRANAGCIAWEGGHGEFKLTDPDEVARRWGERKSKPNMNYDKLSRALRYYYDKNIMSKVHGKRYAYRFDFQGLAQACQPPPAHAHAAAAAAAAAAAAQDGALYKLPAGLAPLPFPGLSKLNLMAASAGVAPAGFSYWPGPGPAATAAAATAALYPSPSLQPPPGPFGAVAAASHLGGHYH
How it was run: (§1)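 Pools were built from human transcription factors expressed in yeast as GST fusions, captured on glutathione beads and DNA-barcoded, along with a tag-only sample. Incubation with 200 nmole of a 16-mer random double-stranded DNA library lasted 30 min at room temperature in Tris/NaCl/DTT/glycerol buffer, and was followed by washing, 0.1% formaldehyde crosslinking, proximity ligation, PCR amplification and Illumina NextSeq500 sequencing. Binding signal is the quotient of each hexamer's read frequency for a factor and its frequency for the tag-only sample.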

ETV5 = ETV5 (Homo sapiens, UniProt P41161 1-510); conditions: protein: recombinant; tags: N-terminal GST; dsDNA, one strand shown
ETV5, sequence (P41161 whole entry): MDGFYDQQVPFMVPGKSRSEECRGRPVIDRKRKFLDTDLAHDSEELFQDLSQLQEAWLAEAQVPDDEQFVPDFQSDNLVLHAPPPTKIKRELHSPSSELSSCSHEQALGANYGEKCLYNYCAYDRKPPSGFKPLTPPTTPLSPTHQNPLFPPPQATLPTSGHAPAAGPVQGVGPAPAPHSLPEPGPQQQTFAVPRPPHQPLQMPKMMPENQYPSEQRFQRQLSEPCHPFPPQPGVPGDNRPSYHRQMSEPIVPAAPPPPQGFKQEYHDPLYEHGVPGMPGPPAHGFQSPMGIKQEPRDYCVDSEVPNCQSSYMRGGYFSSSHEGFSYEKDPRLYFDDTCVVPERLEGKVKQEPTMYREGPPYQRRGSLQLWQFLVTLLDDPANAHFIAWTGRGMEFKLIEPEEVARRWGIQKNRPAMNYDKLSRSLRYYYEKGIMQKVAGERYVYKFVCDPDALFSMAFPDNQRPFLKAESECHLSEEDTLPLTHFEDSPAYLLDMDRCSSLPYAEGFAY
How it was run: as §1

HSF1 = HSF1 (Homo sapiens, UniProt Q00613 1-529); conditions: protein: recombinant; tags: N-terminal GST; chain copies: 3; dsDNA, one strand shown
HSF1, sequence (Q00613 whole entry): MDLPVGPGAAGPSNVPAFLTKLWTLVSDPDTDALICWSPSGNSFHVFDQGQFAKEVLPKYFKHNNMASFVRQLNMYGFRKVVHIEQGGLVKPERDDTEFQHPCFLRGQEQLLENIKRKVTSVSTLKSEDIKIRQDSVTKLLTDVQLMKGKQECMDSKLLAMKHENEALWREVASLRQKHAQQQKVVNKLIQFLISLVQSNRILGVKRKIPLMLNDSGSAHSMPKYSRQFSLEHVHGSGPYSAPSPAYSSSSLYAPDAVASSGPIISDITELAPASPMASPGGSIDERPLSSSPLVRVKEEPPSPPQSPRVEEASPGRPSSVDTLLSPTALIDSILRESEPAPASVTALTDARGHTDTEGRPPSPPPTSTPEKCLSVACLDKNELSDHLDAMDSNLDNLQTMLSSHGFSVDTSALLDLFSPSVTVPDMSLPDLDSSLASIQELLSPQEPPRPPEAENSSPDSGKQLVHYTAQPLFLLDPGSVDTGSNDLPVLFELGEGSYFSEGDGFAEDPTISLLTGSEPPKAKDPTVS
How it was run: as §1

SPIC = target: T2, SPIC (Homo sapiens, UniProt Q8N5J4 1-248); conditions: protein: recombinant; tags: N-terminal GST; dsDNA, one strand shown
T2 sequence: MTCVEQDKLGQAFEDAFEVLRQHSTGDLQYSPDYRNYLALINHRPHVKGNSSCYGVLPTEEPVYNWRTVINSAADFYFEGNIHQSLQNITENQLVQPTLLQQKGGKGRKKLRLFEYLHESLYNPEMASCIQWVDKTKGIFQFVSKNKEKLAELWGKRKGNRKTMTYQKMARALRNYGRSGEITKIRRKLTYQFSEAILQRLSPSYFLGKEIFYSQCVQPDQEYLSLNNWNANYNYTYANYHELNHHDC
How it was run: as §1

ELF4 = ELF4 (Homo sapiens, UniProt Q99607 1-663); conditions: protein: recombinant; tags: N-terminal GST; dsDNA, one strand shown
ELF4, sequence (Q99607 whole entry): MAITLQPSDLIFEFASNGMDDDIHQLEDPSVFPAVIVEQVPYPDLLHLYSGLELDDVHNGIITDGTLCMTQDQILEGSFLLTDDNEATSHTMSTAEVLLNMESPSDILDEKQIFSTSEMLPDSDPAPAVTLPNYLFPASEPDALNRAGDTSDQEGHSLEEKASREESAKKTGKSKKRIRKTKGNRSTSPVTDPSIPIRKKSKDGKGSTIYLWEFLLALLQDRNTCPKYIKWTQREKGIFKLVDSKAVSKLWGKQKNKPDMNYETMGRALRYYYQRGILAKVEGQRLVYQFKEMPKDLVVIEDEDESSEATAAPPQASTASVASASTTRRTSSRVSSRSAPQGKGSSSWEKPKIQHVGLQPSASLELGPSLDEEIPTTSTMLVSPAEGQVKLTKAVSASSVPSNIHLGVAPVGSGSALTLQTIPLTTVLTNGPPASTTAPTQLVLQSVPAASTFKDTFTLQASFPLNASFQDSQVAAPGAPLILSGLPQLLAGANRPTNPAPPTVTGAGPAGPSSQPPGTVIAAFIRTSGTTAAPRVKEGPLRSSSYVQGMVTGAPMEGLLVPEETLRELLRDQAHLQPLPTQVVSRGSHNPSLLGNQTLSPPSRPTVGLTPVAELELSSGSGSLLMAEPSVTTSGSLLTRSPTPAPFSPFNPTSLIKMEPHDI
How it was run: as §1

ELK4 = target: T3, ELK4 (Homo sapiens, UniProt P28324-2 1-405); conditions: protein: recombinant; tags: N-terminal GST; dsDNA, one strand shown
T3 sequence: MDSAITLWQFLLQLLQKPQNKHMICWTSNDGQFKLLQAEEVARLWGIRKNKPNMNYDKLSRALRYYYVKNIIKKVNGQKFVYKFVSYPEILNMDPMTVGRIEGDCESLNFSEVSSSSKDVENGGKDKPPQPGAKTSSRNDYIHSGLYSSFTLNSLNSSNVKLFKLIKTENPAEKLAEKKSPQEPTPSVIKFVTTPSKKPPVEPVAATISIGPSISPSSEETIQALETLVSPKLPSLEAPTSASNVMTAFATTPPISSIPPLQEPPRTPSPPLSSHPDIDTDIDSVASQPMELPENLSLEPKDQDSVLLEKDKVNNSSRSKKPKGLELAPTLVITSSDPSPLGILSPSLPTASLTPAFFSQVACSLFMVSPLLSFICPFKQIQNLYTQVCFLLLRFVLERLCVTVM
How it was run: as §1

ETV2 = target: T4, ETV2 (Homo sapiens, UniProt O00321 1-342); conditions: protein: recombinant; tags: N-terminal GST; dsDNA, one strand shown
T4 sequence: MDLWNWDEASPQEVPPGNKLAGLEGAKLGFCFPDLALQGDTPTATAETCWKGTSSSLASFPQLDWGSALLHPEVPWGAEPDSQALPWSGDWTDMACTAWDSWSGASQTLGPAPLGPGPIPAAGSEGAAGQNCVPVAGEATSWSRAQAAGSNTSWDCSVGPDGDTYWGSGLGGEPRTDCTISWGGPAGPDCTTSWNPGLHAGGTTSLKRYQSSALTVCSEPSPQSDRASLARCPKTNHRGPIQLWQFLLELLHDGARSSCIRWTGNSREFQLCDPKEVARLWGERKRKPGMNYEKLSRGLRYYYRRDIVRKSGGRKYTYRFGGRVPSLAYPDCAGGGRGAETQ
How it was run: as §1

ELF3 = target: T5, ELF3 (Homo sapiens, UniProt P78545 1-371); conditions: protein: recombinant; tags: N-terminal GST; dsDNA, one strand shown
T5 sequence: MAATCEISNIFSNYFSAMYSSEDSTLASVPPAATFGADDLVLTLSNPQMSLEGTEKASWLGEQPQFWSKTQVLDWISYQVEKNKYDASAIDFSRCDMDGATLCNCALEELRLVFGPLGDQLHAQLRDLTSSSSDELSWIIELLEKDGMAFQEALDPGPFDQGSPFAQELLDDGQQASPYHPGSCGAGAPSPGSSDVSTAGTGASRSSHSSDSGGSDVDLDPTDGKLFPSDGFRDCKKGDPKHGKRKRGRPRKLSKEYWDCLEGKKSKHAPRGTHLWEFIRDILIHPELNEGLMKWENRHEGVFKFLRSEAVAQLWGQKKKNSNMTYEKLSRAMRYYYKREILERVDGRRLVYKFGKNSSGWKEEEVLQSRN
How it was run: as §1

CRX = CRX (Homo sapiens, UniProt O43186 1-299); conditions: protein: recombinant; tags: N-terminal GST; dsDNA, one strand shown
CRX, sequence (O43186 whole entry): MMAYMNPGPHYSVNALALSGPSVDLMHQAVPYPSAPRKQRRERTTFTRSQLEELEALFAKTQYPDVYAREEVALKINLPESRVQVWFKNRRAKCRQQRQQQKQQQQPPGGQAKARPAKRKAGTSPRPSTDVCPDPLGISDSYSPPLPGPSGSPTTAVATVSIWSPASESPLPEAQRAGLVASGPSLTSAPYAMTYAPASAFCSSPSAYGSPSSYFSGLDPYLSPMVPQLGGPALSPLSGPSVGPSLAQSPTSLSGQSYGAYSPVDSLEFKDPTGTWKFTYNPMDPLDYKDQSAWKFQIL
How it was run: as §1

ETV1 = ETV1 (Homo sapiens, UniProt P50549 1-477); conditions: protein: recombinant; tags: N-terminal GST; dsDNA, one strand shown
ETV1, sequence (P50549 whole entry): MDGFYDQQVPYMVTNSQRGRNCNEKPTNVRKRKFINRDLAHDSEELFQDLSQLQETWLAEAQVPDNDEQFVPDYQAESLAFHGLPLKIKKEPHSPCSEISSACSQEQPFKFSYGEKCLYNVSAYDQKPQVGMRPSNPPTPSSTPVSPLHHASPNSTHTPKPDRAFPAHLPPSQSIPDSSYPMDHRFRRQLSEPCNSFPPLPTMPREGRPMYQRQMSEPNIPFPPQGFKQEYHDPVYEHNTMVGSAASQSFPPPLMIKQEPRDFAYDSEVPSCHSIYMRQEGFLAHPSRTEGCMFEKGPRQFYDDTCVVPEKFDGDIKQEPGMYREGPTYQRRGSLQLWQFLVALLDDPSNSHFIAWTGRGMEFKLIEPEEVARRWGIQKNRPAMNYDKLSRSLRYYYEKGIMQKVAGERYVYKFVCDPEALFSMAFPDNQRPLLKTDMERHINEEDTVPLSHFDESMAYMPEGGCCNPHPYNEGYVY
How it was run: as §1

ERF = target: T6, ERF (Homo sapiens, UniProt P50548 1-548); conditions: protein: recombinant; tags: N-terminal GST; dsDNA, one strand shown
T6 sequence: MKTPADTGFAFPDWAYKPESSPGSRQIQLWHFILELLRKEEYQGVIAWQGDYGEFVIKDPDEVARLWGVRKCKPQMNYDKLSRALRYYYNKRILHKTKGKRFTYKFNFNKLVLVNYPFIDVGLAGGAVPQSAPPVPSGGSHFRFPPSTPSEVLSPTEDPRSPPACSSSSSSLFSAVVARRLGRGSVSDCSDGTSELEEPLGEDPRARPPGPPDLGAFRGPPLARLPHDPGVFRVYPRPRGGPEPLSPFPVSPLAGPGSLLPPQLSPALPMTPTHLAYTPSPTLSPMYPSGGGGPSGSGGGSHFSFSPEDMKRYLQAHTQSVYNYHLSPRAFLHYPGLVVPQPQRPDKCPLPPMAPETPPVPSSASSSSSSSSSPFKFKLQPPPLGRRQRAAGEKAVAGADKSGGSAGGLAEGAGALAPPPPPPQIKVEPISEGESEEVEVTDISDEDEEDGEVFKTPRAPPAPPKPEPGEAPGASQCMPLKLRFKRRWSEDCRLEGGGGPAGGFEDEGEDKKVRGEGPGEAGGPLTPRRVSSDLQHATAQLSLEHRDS
How it was run: as §1

ETV3L = target: T7, ETV3L (Homo sapiens, UniProt Q6ZN32 1-361); conditions: protein: recombinant; tags: N-terminal GST; dsDNA, one strand shown
T7 sequence: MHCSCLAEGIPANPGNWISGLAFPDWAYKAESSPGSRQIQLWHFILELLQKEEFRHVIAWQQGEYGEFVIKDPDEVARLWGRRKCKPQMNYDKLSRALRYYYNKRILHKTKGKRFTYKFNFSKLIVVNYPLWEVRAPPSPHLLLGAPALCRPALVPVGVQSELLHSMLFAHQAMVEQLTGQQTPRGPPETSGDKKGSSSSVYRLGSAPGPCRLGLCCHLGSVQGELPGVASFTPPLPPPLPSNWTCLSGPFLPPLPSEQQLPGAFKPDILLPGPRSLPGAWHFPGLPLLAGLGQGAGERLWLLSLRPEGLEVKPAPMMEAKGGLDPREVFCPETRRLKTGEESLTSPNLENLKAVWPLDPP
How it was run: as §1

ETS2 = target: T8, ETS2 (Homo sapiens, UniProt P15036 1-469); conditions: protein: recombinant; tags: N-terminal GST; dsDNA, one strand shown
T8 sequence: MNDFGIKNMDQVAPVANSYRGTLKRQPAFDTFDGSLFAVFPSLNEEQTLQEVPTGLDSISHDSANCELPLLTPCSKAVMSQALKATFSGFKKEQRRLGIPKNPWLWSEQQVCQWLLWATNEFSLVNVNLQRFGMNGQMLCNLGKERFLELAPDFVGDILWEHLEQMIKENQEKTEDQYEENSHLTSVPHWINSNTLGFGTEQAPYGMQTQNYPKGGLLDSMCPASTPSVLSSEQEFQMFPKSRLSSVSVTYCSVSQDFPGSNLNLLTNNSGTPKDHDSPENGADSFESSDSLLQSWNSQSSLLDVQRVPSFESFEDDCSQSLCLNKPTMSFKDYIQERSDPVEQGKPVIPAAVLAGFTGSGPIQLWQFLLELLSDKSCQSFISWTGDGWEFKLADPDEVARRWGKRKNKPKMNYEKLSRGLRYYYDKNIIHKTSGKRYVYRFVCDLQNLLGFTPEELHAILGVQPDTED
How it was run: as §1

SPDEF = target: T9, SPDEF (Homo sapiens, UniProt O95238 1-335); conditions: protein: recombinant; tags: N-terminal GST; dsDNA, one strand shown
T9 sequence: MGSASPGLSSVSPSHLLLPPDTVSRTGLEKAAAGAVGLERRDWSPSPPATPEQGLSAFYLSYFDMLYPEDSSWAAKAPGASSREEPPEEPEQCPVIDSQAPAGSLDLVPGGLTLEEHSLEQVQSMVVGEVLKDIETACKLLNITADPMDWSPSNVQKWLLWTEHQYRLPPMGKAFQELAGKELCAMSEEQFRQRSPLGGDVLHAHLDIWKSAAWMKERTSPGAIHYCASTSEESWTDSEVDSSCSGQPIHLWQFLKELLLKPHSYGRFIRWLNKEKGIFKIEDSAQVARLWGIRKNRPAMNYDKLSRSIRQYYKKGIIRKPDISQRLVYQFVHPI
How it was run: as §1

ETV7 = target: T10, ETV7 (Homo sapiens, UniProt Q9Y603 1-341); conditions: protein: recombinant; tags: N-terminal GST; dsDNA, one strand shown
T10 sequence: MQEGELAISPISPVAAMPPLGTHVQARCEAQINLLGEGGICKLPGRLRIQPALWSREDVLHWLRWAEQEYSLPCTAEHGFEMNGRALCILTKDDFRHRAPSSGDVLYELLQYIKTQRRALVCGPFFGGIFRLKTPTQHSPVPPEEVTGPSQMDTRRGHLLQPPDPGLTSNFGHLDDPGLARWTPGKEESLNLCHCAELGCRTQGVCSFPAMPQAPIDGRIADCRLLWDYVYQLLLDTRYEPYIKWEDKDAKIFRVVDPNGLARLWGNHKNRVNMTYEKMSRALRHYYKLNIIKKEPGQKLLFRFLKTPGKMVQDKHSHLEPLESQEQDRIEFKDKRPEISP
How it was run: as §1

ELF5 = target: T11, ELF5 (Homo sapiens, UniProt Q9UKW6-2 1-255); conditions: protein: recombinant; tags: N-terminal GST; dsDNA, one strand shown
T11 sequence: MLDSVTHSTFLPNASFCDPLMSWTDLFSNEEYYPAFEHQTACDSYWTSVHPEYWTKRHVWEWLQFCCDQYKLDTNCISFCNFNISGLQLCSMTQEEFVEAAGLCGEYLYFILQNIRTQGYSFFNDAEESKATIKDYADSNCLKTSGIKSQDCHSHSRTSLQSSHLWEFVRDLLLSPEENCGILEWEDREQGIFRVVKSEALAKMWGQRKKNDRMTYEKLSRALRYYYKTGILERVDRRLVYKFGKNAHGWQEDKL
How it was run: as §1

ETV3 = target: T12, ETV3 (Homo sapiens, UniProt P41162-2 1-143); conditions: protein: recombinant; tags: N-terminal GST; dsDNA, one strand shown
T12 sequence: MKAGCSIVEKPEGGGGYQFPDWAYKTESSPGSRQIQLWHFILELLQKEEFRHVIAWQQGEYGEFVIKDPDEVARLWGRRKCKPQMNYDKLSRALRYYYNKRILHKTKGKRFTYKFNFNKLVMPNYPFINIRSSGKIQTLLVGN
How it was run: as §1

ETV6 = ETV6 (Homo sapiens, UniProt P41212 1-452); conditions: protein: recombinant; tags: N-terminal GST; dsDNA, one strand shown
ETV6, sequence (P41212 whole entry): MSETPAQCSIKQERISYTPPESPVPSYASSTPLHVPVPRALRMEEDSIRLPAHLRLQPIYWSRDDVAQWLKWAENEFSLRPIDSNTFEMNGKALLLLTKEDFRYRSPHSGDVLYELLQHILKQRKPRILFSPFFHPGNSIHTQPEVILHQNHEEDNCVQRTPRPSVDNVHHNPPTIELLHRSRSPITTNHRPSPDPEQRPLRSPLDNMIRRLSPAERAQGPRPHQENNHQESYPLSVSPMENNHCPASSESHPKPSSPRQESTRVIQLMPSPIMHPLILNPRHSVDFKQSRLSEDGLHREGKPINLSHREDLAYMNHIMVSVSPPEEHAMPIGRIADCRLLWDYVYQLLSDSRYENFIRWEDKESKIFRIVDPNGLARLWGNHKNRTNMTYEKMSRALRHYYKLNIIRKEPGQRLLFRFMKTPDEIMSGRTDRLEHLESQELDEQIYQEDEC
How it was run: as §1

For TCGCTC, the binding signal (FEV) was 1.23 fold enrichment (6-mer frequency, TF over GST control), the binding signal (ETV5) was 1.24 fold enrichment (6-mer frequency, TF over GST control) and the binding signal (HSF1) was 1.25 fold enrichment (6-mer frequency, TF over GST control). The binding signal (SPIC) was 1.24 fold enrichment (6-mer frequency, TF over GST control), the binding signal (ELF4) was 1.31 fold enrichment (6-mer frequency, TF over GST control) and the binding signal (ELK4) was 1.29 fold enrichment (6-mer frequency, TF over GST control). The binding signal (ETV2) was 1.22 fold enrichment (6-mer frequency, TF over GST control), the binding signal (ELF3) was 1.4 fold enrichment (6-mer frequency, TF over GST control) and the binding signal (CRX) was 1.12 fold enrichment (6-mer frequency, TF over GST control). For the same sequence, the binding signal (ETV1) was 1.38 fold enrichment (6-mer frequency, TF over GST control), the binding signal (ERF) was 1.35 fold enrichment (6-mer frequency, TF over GST control) and the binding signal (ETV3L) was 1.37 fold enrichment (6-mer frequency, TF over GST control). For the same sequence, the binding signal (ETS2) was 1.32 fold enrichment (6-mer frequency, TF over GST control), the binding signal (SPDEF) was 1.19 fold enrichment (6-mer frequency, TF over GST control) and the binding signal (ETV7) was 1.02 fold enrichment (6-mer frequency, TF over GST control). The binding signal (ELF5) was 1.25 fold enrichment (6-mer frequency, TF over GST control), the binding signal (ETV3) was 1.11 fold enrichment (6-mer frequency, TF over GST control) and the binding signal (ETV6) was 1.28 fold enrichment (6-mer frequency, TF over GST control).
